Compounds with a hit are over-represented: about 19% of the library has one in this group of screens.
TDP1 cell noCPT: qHTS for Inhibitors of human tyrosyl-DNA phosphodiesterase 1 (TDP1): qHTS in cells in absence of CPT. 15% of 420,000 active. Potency, µM (titrated, usually from 46.2 µM), for inactives: top-dose activity change, negative = growth inhibition, usual class: inhibitors. DT40 Tdp1-/- hTDP1 cells, no CPT, ATP luminescence, 48 h; further: potency means the concentration at half of the fitted maximal effect; nearly all actives have a fitted effect of over 55% in size
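DT40 Tdp1-/-;hTDP1 cells, no CPT (DMSO vehicle only), 400 cells/well; compounds pin-transferred; ≥48 hr, 37 °C; CellTiter-Glo 30 min RT dark, luminescence read.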
ELG1 repair inh: inhibitors of ELG1-dependent DNA repair in HEK293T cells; 2.3% of 330,000 active; Potency, µM (highest dose often 46.1 µM), without a hit: at the highest dose activity change, negative = inhibition, actives largely listed as inhibitors; HEK293T ELG1-luciferase reporter, luminescence, 16 h; DNA damage induced by 5-fluorouridine; AID 504467; further: potency means the concentration at half of the fitted maximal effect; nearly all actives have a fitted effect of over 55% in size
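Cells (2,000 per well) received 5-fluorouridine plus test compound or DMSO and were incubated 16 hr at 37 °C, 5% CO2. Luciferase activity was read by luminescence 30 min after ONE-Glo addition; signal suppression marked inhibition of damage-induced ELG1 function.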
IL1B secr inh: inhibitors of inflammasome signaling (IL-1 beta secretion). THP-1 LPS/ATP IL-1B secretion, AlphaLISA, 16 h; stronger effect = lower value. activity change, % at 57.5 µM. 4.7% of 360,000 active. AID 743279; in the data active means activity change below about -50%; inconclusive means mostly about -30% to -49%
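THP-1 cells pretreated 1 hr with compounds (up to 57.5 uM final), then stimulated with LPS (250 ng/mL final) plus ATP (1.25 mM final); secreted IL-1B measured by AlphaLISA after 16 hr, decreased signal indicating inhibition.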
TDP1 cell CPT: growth inhibition of DT40 Tdp1-/-;hTDP1 cells with camptothecin (screen for TDP1 inhibitors) | chicken DT40 Tdp1-/-;hTDP1 cells + 20 nM CPT, ATP luminescence, 48 h | Potency, µM (series often up to 46.2 µM), for inactives: at the top dose activity change, negative = growth inhibition, most hits filed as inhibitors | 12% of 420,000 active; further: potency means the concentration at half of the fitted maximal effect; nearly all actives have a fitted effect of over 55% in size
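Chicken DT40 Tdp1-/- cells stably complemented with human TDP1 were seeded at 400 cells/well in medium containing 20 nM camptothecin, exposed to pin-transferred compounds, and grown at 37 °C for at least 48 hr. Viability was read as ATP luminescence.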
HT1080-NT tox: kills 2HG-producing HT-1080-NT fibrosarcoma cells. Potency, µM (top dose mostly 46.1 µM), for the others: top-dose activity, negative = less viability, most hits filed as cytotoxic. HT-1080-NT fibrosarcoma viability, CellTiter-Glo ATP luminescence, 48 h. 1.6% of 360,000 active;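 further: NT is the 2HG producing partner of a matched IDH1 knockdown line; potency means the concentration at half of the fitted maximal effect; 0% = DMSO-treated cells and -100% = media-only wells without cells; nearly all actives have a fitted effect of over 55% in size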
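HT-1080-NT fibrosarcoma cells (2HG-overproducing), 750 cells/well in RPMI with 5% FBS, dosed after 2 h and incubated 48 h at 37C. CellTiter-Glo luminescence normalized to DMSO and no-cell wells; concentration-response curves fitted and classed.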
HT1080 IDH1KD tx: kills HT-1080 cells with IDH1 knockdown; HT-1080 IDH1 knockdown viability, ATP luminescence, 48 h; Potency, µM (titrated, usually from 46.1 µM), for inactives: at the highest dose activity, negative = toxicity, most hits filed as cytotoxic; 2% of 360,000 active;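 further: potency means the concentration at half of the fitted maximal effect; 0% = DMSO wells and -100% = cell-free medium wells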
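In this qHTS, HT-1080 cells depleted of IDH1 are exposed for 48 h at 37 °C to compound titrations. Toxicity is scored from CellTiter-Glo luminescence, with DMSO as full viability and medium alone as none.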
ELG1 FLuc counter: luciferase inhibition in cell-free luciferin readout for ELG1 hits; shares compounds with ELG1 repair inh; cell-free firefly luciferase luminescence counter-screen, ViewLux; Potency, µM (doses to about 46.1 µM), for the others: at the top dose activity change, negative = inhibition, usual class: inhibitors; 3% of 350 active; AID 624247; further: potency means the concentration at half of the fitted maximal effect
ELG1 Luc conf: inhibits ELG1-dependent DNA repair in HEK293T cells, confirmed | shares compounds with ELG1 repair inh | HEK293T ELG1-luciferase levels, luminescence; cells co-treated with 5-fluorouridine | Potency, µM (titrated, usually from 46.1 µM), inactives show at the top dose activity change, negative = inhibition, most hits filed as inhibitors | 68% of 670 active | AID 624248; further: potency means the concentration at half of the fitted maximal effect; nearly all actives have a fitted effect of over 55% in size
ELG1 MMS Luc: inhibits ELG1-dependent repair under MMS stimulation in HEK293T cells | AID 624249 | Potency, µM (titrated, usually from 46.1 µM), without a hit: at the highest dose activity change, negative = inhibition, actives largely listed as inhibitors | 53% of 670 active | shares compounds with ELG1 repair inh | HEK293T luciferase-tagged ELG1 level, MMS stimulated; further: potency means the concentration at half of the fitted maximal effect; nearly all actives have a fitted effect of over 60% in size
ELG1 5-FU: confirmation of ELG1 repair inhibitors: viability with 5FU; 670 tested, under 10 active; AID 624250; Potency, µM (series often up to 46.1 µM), for inactives: at the top dose activity change, negative = viability loss, usual class: cytotoxic; shares compounds with ELG1 repair inh; cell viability with 5-FU, ELG1-dependent repair;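 further: ELG1-luc HEK293T cells cotreated with 5-fluorouridine at 10 µM final; potency means the concentration at half of the fitted maximal effect; viability measured 16 h after compound addition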
ELG1 MMS cell: confirmation of ELG1 repair inhibitors: viability with MMS | shares compounds with ELG1 repair inh | Cell viability with MMS, ELG1-dependent DNA repair | Potency, µM (series often up to 46.1 µM), for the others: at the top dose activity change, negative = viability loss, actives largely listed as cytotoxic | 33% of 670 active | AID 624251;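 further: ELG1-luc HEK293T cells co-treated with 10 µM MMS; potency means the concentration at half of the fitted maximal effect; viability read 16 h after compound addition; nearly all actives have a fitted effect of over 60% in size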
ELG1 unstim viab: affects unstimulated cell viability, ELG1 hit counter-screen | shares compounds with ELG1 repair inh | cell viability counter-screen, unstimulated, luminescence | Potency, µM (series often up to 45.9 µM), inactives show at the highest dose activity change, negative = loss of viability, usual class: cytotoxic | 8% of 900 active | AID 624252;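 further: potency means the concentration at half of the fitted maximal effect; compound exposure lasted 16 hours before reading; nearly all actives have a fitted effect of over 55% in size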
FLuc biochem: firefly luciferase inhibition counter-screen | Potency, µM (highest dose often 57.5 µM), inactives show at the highest dose activity, negative = inhibition, actives largely listed as inhibitors | 10% of 350 active | AID 624253 | purified firefly luciferase, luminescence counter-screen | shares compounds with ELG1 repair inh; further: potency means the concentration at half of the fitted maximal effect
Starred values were filed as active, the others as inactive; [ ] = dose if it differs, or a comment. Unless noted, the call rests on the fitted dose curve; in most records, active means well fitted curve in the direction sought with a large enough effect; inconclusive means small, poorly fitted or top-dose-only effect, or another doubt; inactive means no such curve, though single readings can be large; an effect the other way counts as inactive or inconclusive. Unless noted, on the % scale 0 is the no-effect control and ±100 the full control effect.

Results for O=C(CSc1nnc(-c2csc3c2CCCC3)o1)Nc1ccccc1 ?
TDP1 cell noCPT: inconclusive; ELG1 repair inh: inconclusive; IL1B secr inh: -50*; TDP1 cell CPT: inconclusive; HT1080-NT tox: -11%; HT1080 IDH1KD tx: -3%; ELG1 FLuc counter: 30%; ELG1 unstim viab: inconclusive; FLuc biochem: -15%

Results for CC[C@@H](CO)NCCN[C@@H](CC)CO ?
TDP1 cell noCPT: 1%[21.1 µM]; TDP1 cell CPT: 0%[21.1 µM]

Results for CC1CCN(S(=O)(=O)c2ccc(N3CCCCS3(=O)=O)cc2)CC1 ?
TDP1 cell noCPT: inconclusive; TDP1 cell CPT: -17%

Results for CN(C)c1ccc(C=Nc2cncc3ccccc23)cc1 ?
TDP1 cell noCPT: -25%; TDP1 cell CPT: 13%; ELG1 FLuc counter: 50%; ELG1 unstim viab: -5%; FLuc biochem: 0.29µM*

Results for O=C1c2ccccc2C(=O)N1C/C=C/c1ccccc1 ?
TDP1 cell noCPT: 4%; ELG1 repair inh: inconclusive; IL1B secr inh: -23; TDP1 cell CPT: 5%; HT1080-NT tox: 1%; HT1080 IDH1KD tx: -1%

What do the screens show for `N#C/C(=C\c1ccccc1)c1nc(-c2cc3c(ccc4ccccc43)oc2=O)cs1`?
TDP1 cell noCPT: 2%; TDP1 cell CPT: -11%

Results for O=C1NC[C@H](c2ccccc2)OC(=O)[C@H](Cc2ccc(F)cc2)CC/C=C/C[C@H]1CC(=O)N(CCO)Cc1ccccc1 ?
TDP1 cell noCPT: inconclusive; ELG1 repair inh: 2.9µM*; IL1B secr inh: inconclusive; TDP1 cell CPT: 26µM*; HT1080-NT tox: 26µM*; ELG1 Luc conf: 11µM*; ELG1 MMS Luc: 13µM*; ELG1 5-FU: inconclusive; ELG1 MMS cell: inconclusive; ELG1 unstim viab: -13%

What do the screens show for `O=C(c1cc2ccccc2oc1=O)N1CCN(c2ccc(F)cc2)CC1`?
TDP1 cell noCPT: inconclusive; TDP1 cell CPT: -25%

Results for Cc1ccc([N+](=O)[O-])cc1Nc1nc(N2CCOCC2)nc(N2CCOCC2)n1 ?
TDP1 cell noCPT: -22%; ELG1 repair inh: 16µM*; IL1B secr inh: -21; TDP1 cell CPT: 4%; HT1080-NT tox: 16%; HT1080 IDH1KD tx: 1%; ELG1 FLuc counter: 62%; ELG1 Luc conf: 8.9µM*; ELG1 MMS Luc: inconclusive; ELG1 5-FU: inconclusive; ELG1 MMS cell: inconclusive; ELG1 unstim viab: inconclusive; FLuc biochem: -6%

Results for c1ccc(CNc2ncnc3c2oc2ccccc23)nc1 ?
TDP1 cell noCPT: -15%; ELG1 repair inh: inconclusive; IL1B secr inh: 38; TDP1 cell CPT: -12%; HT1080-NT tox: -4%; HT1080 IDH1KD tx: -2%

How did COc1ccccc1Nc1nc(N2CCOCC2)nc(N2CCOCC2)n1 do in these assays?
TDP1 cell noCPT: inconclusive; ELG1 repair inh: 1.6µM*; IL1B secr inh: -9; TDP1 cell CPT: inconclusive; HT1080-NT tox: -2%; HT1080 IDH1KD tx: 0%; ELG1 FLuc counter: 0%; ELG1 Luc conf: 7.9µM*; ELG1 MMS Luc: 2%; ELG1 5-FU: inconclusive; ELG1 MMS cell: -2%; ELG1 unstim viab: -8%; FLuc biochem: 4%

What do the screens show for `O=C(COc1ccccc1Cl)Nc1ccc(-c2nc3ccccc3s2)cc1`?
TDP1 cell noCPT: 6.5µM*; TDP1 cell CPT: 5.8µM*; ELG1 unstim viab: inconclusive

Results for O=C(CSc1nnc(-c2cccc(Cl)c2)o1)Nc1ccc2c(c1)OCCO2 ?
TDP1 cell noCPT: -2%; ELG1 repair inh: inconclusive; IL1B secr inh: -2; TDP1 cell CPT: -4%; HT1080-NT tox: 9%; HT1080 IDH1KD tx: 0%; ELG1 unstim viab: -1%

How did Cc1ccc(CCNc2nc3c(S(=O)(=O)c4ccc(C)cc4)nnn3c3ccsc23)cc1 do in these assays?
TDP1 cell noCPT: -26%; TDP1 cell CPT: -16%
